# Shown are actives, neighbours in structure and some others; about 1.6% of the full set was active somewhere.
# KCNQ2 enhance: KCNQ2 (rat) channel potentiation. B-score at 10 µM. hit rate 0.54% among 310,000. CHO-K1 KCNQ2, FluxOR thallium flux fluorescence; hits give high values. O88943;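 active = fluorescence ratio B-score at least 3 SD of library B-scores, with initial fluorescence B-score within 3 of them, cut at about 5.3 in these data; same plate scores as AID 2156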;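 note: B-score of peak minus minimum over baseline fluorescence ratio after K+ and Tl+ stimulus; positive B-score means potentiation of KCNQ2 with more thallium influx and brighter signal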
# Target sequence (O88943 whole entry, looked up): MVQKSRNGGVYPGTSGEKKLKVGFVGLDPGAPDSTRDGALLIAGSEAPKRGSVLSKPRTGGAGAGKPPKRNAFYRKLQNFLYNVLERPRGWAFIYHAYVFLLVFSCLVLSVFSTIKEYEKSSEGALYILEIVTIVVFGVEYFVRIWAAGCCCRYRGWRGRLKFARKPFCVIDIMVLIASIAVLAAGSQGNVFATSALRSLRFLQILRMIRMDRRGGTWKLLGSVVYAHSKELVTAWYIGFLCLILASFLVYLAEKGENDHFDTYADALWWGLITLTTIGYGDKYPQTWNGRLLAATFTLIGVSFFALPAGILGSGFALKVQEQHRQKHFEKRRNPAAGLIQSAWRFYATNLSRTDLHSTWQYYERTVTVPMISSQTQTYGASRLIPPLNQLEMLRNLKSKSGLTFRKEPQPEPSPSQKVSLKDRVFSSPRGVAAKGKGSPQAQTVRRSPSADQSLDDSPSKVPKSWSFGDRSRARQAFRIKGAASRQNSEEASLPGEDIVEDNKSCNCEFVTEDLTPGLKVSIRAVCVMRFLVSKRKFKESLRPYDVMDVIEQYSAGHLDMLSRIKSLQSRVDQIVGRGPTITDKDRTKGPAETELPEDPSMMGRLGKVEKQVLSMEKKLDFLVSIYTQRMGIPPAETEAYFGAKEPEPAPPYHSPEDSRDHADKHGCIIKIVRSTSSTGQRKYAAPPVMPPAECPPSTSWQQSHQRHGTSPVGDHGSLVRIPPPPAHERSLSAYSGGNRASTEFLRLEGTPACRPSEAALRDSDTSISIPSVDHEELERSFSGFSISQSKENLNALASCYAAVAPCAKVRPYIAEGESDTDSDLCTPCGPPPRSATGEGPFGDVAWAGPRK
# KCNQ2 block: inhibitors of rat KCNQ2 potassium channel; O88943; CHO-K1 KCNQ2, FluxOR thallium flux, 20 min; hits give low values; B-score at 10 µM; hit rate 1.1% among 310,000;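 active = fluorescence ratio B-score at most minus 3 library SDs, with starting brightness B-score within 2 library SDs, cut at about -5.5 in these data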
# Kir21 confirm: confirmation of mouse Kir2.1 potassium channel inhibitors | shares compounds with KCNQ2 enhance | hit rate 41% among 2,300 | Tl flux remaining, % of negative control (hits give low values), % at 10 µM | Kir2.1-expressing cells, FluxOR thallium flux fluorescence; hits give low values | AID 2032;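 active = Primary-screen hit whose thallium flux fell at least 3 control SD below untreated wells in both duplicates, with normal baseline fluorescence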;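 note: 0% = blank wells without stimulus and 100% = stimulated no-compound controls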
# HEK293 ctr: counter-screen for Kir2.1 inhibitors: effect in parental HEK293 cells; shares compounds with KCNQ2 enhance; FluxOR thallium flux fluorescence; 0% = unstimulated blank wells; FluxOR signal as % of negative control (100 = no effect), % at 10 µM; hit rate 19% among 2,300; AID 2105;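 active = dye signal at least 3 control SD above or below untreated wells in both duplicates, raw fluorescence within 3, either direction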;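 note: percent is based on the flux ratio of peak minus minimum fluorescence over baseline F0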
# CHO-K1 Tl ctr: alters thallium flux in parental CHO-K1 cells, KCNQ2 counter-screen; shares compounds with KCNQ2 enhance; FluxOR thallium flux fluorescence; zero = vehicle mean+3SD, 100% = vehicle-minus-blank window; activity increase over 3SD of controls, % at 10 µM; hit rate 43% among 1,200;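 active = signal rise of at least 3 SD above the untreated control mean, in both duplicate wells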;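 note: counter screen of KCNQ2 potentiator hits so any rise reflects channel-independent effects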
# KCNQ1 sel pot: human KCNQ1 counter-target activity of KCNQ2 potentiators; shares compounds with KCNQ2 enhance; CHO KCNQ1 stable, FluxOR thallium flux fluorescence; beyond 3SD, as % of vehicle-control signal; activation over 3SD threshold, % at 10 µM; hit rate 28% among 1,200; AID 2283;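 active = fluorescence ratio rise of at least 3 SD of vehicle wells above their mean, in both replicate wells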;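 note: 0% = vehicle mean plus 3 SD and 100% = vehicle minus unstimulated blank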
# KCNQ2 pot confirm: rat KCNQ2 channel potentiator confirmation | hit rate 68% among 1,200 | potentiation, less the hit threshold, % at 10 µM | CHO-KCNQ2 cells, FluxOR thallium flux fluorescence | shares compounds with KCNQ2 enhance;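 active = fluorescence ratio rising 3 SD or more over the vehicle control mean in both replicates, plus primary screen hit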;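 note: peak minus minimum thallium fluorescence divided by baseline after K/Tl stimulus; 0% = vehicle mean plus 3 SD and 100% = vehicle minus unstimulated blank difference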
# Kir2-1 sel: tests whether KCNQ2 potentiators also affect mouse Kir2.1. shares compounds with KCNQ2 enhance. HEK293 Kir2.1, FluxOR thallium flux fluorescence. activity over 3SD threshold, % at 10 µM. hit rate 2% among 1,200. AID 2345;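 active = fluorescence ratio rise of at least 3 SD above the vehicle-control mean, seen in both replicates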;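 note: 0% = vehicle mean plus 3 SD and 100% = vehicle minus no-stimulus blank window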
# KCNQ2 W236L MoA: rat KCNQ2 W236L mutant potentiation by KCNQ2 potentiators; shares compounds with KCNQ2 enhance; CHO KCNQ2-W236L, automated patch clamp current; current increase over 3SD of negative controls (%), hits give high values, % at 25 µM; hit rate 10% among 940; AID 2558;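 active = current increase at least 3 SD of the untreated controls above them in both duplicate recordings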
# Active calls of the source: *; i = inactive; . = no result given.
SMILES,KCNQ2 enhance,KCNQ2 block,Kir21 confirm,HEK293 ctr,others
CC(NS(=O)(=O)c1ccc(Br)cc1)c1ccccc1 (stereo not given),.,i,47%*,i,
CN(C(=O)Cn1nnc(-c2cccnc2)n1)C1CCCCC1,.,i,.,.,
Fc1ccc(NC(=S)Nc2ccccc2N2CCOCC2)cc1Cl,.,i,63%*,134%*,
Cc1cc(C(=O)CSc2nc3ccccc3o2)c(C)n1CC1CCCO1 (stereo not given),0.77,i,.,.,
NC(=NC(=O)c1ccc(Cl)cc1)N1N=CCC1c1ccccc1 (stereo not given),.,i,.,.,
CCn1ccc(C(=O)N2CCN(c3ncccn3)CC2)n1,0.55,i,.,.,
Cc1ccc(-c2oc3ccccc3c(=O)c2O)cc1,5.6*,i,i,162%*,CHO-K1 Tl ctr=-21;KCNQ1 sel pot=-22;KCNQ2 pot confirm=21*;Kir2-1 sel=-37;KCNQ2 W236L MoA=i
CCS(=O)(=O)c1ccc2oc(SCC(=O)NC(C)C3CC4CCC3C4)nc2c1 (stereo not given),10*,i,i,i,CHO-K1 Tl ctr=-17;KCNQ1 sel pot=-14;KCNQ2 pot confirm=21*;Kir2-1 sel=-37;KCNQ2 W236L MoA=i
CCCCn1c(N)c(N(CC(C)C)C(=O)c2cc3c(s2)CCCCC3)c(=O)[nH]c1=O,0.02,i,.,.,
CCCCCCCCCCOC(=O)Cn1c(COc2ccc(Cl)cc2)[n+](C)c2ccccc21,.,i,.,.,
Cc1ccc(Sc2c(CO)c(-c3ccccc3)nn2C)cc1,.,i,.,.,
O=C(OCc1cccc([N+](=O)[O-])c1)c1ccncc1,6.6*,i,i,142%*,CHO-K1 Tl ctr=-5;KCNQ1 sel pot=-19;KCNQ2 pot confirm=1.0*;Kir2-1 sel=-33;KCNQ2 W236L MoA=i
COc1ccc(/C=C/C(=O)O)cc1COc1cccc(C)c1,0.61,i,.,.,
COCCn1c(SCC(=O)N2CCCc3ccccc32)nc2c(c1=O)SC(C)C2 (stereo not given),.,i,.,.,
O=C(COc1ccc2c(c1)OCO2)NC12CC3CC(CC(C3)C1)C2,.,i,.,.,
CCc1c(C)nc(SCC(=O)N2CCCCC2C)[nH]c1=O (stereo not given),5.5*,i,i,i,CHO-K1 Tl ctr=20*;KCNQ1 sel pot=-16;KCNQ2 pot confirm=-26;Kir2-1 sel=-34
O=S(=O)(NCCc1ccccn1)c1ccc(F)c(F)c1,6.1*,i,i,i,CHO-K1 Tl ctr=3.1*;KCNQ1 sel pot=-14;KCNQ2 pot confirm=-7;Kir2-1 sel=-36;KCNQ2 W236L MoA=i
CCc1cc2c(N3CCN(C(=O)c4ccco4)CC3)ncnc2s1,5.7*,i,i,i,CHO-K1 Tl ctr=-8;KCNQ1 sel pot=36*;KCNQ2 pot confirm=-18;Kir2-1 sel=-39
Clc1cc(Br)ccc1OCCCNCc1ccccc1,.,i,.,.,
O=C(NCc1ccco1)c1ccccc1-c1ccc(C(F)(F)F)cc1,6.1*,i,i,i,CHO-K1 Tl ctr=-8;KCNQ1 sel pot=23*;KCNQ2 pot confirm=1.0*;Kir2-1 sel=-39;KCNQ2 W236L MoA=i
CCc1ccc(S(=O)(=O)N/N=C\c2ccc3c(c2)OCO3)cc1,.,i,.,.,
OCCNCc1ccc(OCc2ccc(Cl)cc2Cl)cc1,.,i,31%*,i,
O=C(Nc1ccccc1)NC1CCCCCCC1,0.03,i,.,.,
CN1C(C(=O)c2ccccc2)=C(N)c2ccccc2S1(=O)=O,.,i,.,.,
CCOc1ncccc1C(=O)NCc1ccccc1Cl,.,i,.,.,
COc1cc(/C=C/C(=O)OCC(=O)N2CCc3ccccc3C2)ccc1O,.,i,.,.,
Cc1cc(C)c(NC(=O)C(C)c2cccc(C(=O)c3ccccc3)c2)c(C)c1 (stereo not given),23*,i,i,i,CHO-K1 Tl ctr=54*;KCNQ1 sel pot=-9;KCNQ2 pot confirm=54*;Kir2-1 sel=-31;KCNQ2 W236L MoA=i
COc1ccc(C(=O)OC(COc2ccccc2)Cn2ccnc2)cc1 (stereo not given),.,i,54%*,i,
Cc1ccc(-c2cccc(C(=O)NCc3ccccc3)n2)c2ccccc12,.,i,.,.,
